Source: PubChem
Myeloid diff MLP: compounds promoting myeloid differentiation; ER-HoxA9 myeloid progenitors, lysozyme-GFP differentiation, flow cytometry; calls only at 10 µM; actives 1% (n = 360,000); AID 624256;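 active = normalized GFP-positive differentiation at or above the plate's own cutoff, the solvent-only control mean plus 3 SD; inconclusive = no clear call, values can overlap the other calls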;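 note: cells exposed to compound for four days before flow analysis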
Granule exo inh: lytic granule exocytosis inhibition. TALL-104 LAMP-1 surface exposure, flow cytometry; cells stimulated with thapsigargin and PMA. inhibition, % at 10 µM. actives 0.66% (n = 360,000);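 active = inhibition above about 55%, limit read from the data; inconclusive = no clear call, values can overlap the other calls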
NPR2 activator: GC-B (human) receptor activation | P20594 | HEK293-GC-B cells, CNP EC30, cGMP TR-FRET; 0% at EC30 CNP, 100% saturating CNP | activation, % at 10 µM | actives 0.11% (n = 370,000) | AID 1920062;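 active = activation at 10 µM reaching about 35% in either raw or pattern-adjusted values, limit read from the data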
GC-A act: GC-A (human) enzyme activation | P16066 | HEK293 GC-A cells, cGMP TR-FRET, EC30 ANP; 0% at EC30 ANP, 100% saturating ANP | activation, % at 10 µM | actives 0.14% (n = 370,000) | AID 1671463; in the data active = activation above about 40%
Each line names hits and unclear results; the compound was inactive in the other large screens. Compounds with a hit are over-represented: about 1.8% of the library has one in this group of screens.

Cc1ccc(S(=O)(=O)C(C#N)c2nc3ccccc3nc2N2CCCC2)cc1 (stereo not given)	Myeloid diff MLP active
COCCCNC(=O)C[C@H]1C[C@@]2(C(=O)OC)C(=C[C@H](C(C)C)O[C@@H]2C2CC2)N(Cc2ccco2)C1=O	none (no result: Myeloid diff MLP, Granule exo inh)
CCN1C(=O)/C(=C/c2ccc(C)s2)NC1=S	NPR2 activator 38.0
CCCC1=[N+](CC(=O)c2ccc(C)cc2)CCn2cccc21	Myeloid diff MLP active
O=[N+]([O-])c1ccccc1S(=O)(=O)N1CCC(c2cn3ccccc3n2)CC1	none (no result: Myeloid diff MLP, Granule exo inh)
CCOc1ccc(CCNC(=O)CN2C(=O)NC(CCSC)C2=O)cc1OCC (stereo not given)	Myeloid diff MLP active
CC(=O)Nc1ccc2oc(-c3cc(F)c(F)cc3Cl)nc2c1	GC-A act 57.7
CC(NC(=O)C1CCN(S(=O)(=O)c2cccc3cccnc23)CC1)c1ccccc1 (stereo not given)	Myeloid diff MLP active
CCOc1cc(/C=N/NC(=O)c2ccc(O)cc2)ccc1Oc1nc(Cl)ncc1F	none
Cc1ccc(Sc2cc(NCCCO)c([N+](=O)[O-])c3nonc23)cc1	none
CN1CC(=O)N2[C@H](c3ccc4c(c3)OCO4)c3[nH]c4ccccc4c3C[C@@H]2C1=O	NPR2 activator 57.5, GC-A act 49.5
CC1CCc2sc(C(=O)NN=C3CCC(c4ccccc4)CC3)cc2C1 (stereo not given)	Myeloid diff MLP active
C#CCOCCOCCOCCNc1nc(N2CCN(C(=O)C([C@@H](C)CC)n3cc(C(N)CC(C)C)nn3)CC2)nc(N2CCN(C(=O)[C@H](CCC(=O)O)n3cc(C(N)CC(C)C)nn3)CC2)n1 (stereo not given in full)	Granule exo inh 76 (no result: NPR2 activator, GC-A act)
CCCCCOC(=O)C1C2C=CC3(CN(c4ccccc4C)C(=O)C13)O2 (stereo not given)	Myeloid diff MLP active
O=C(c1ccoc1)N1CCN(c2cc(-c3ccccc3)nc3cc(-c4ccccc4)nn23)CC1	none
CN(C)C(CNC(=O)c1ccc(-c2ccccc2)cc1)c1ccccc1 (stereo not given)	Myeloid diff MLP active
O=C(CCNc1ccc(Br)cc1)c1cccc([N+](=O)[O-])c1	Granule exo inh 86
COC(=O)Cn1c(C)c(/C=C/c2cc[n+](C)cc2)c2ccccc21	Myeloid diff MLP active
Cc1ccn2c(NC3CCCCC3)c(-c3cccc(-c4cccc(Cl)c4)c3)nc2c1	Myeloid diff MLP active
O=[N+]([O-])c1cc(S(=O)(=O)Oc2ccccc2)ccc1Cl	Myeloid diff MLP inconclusive, Granule exo inh 80
CCOc1ccc(C2c3[nH]c4ccccc4c3C[C@H]3C(=O)N(C4CC4)CC(=O)N23)cc1OC (stereo not given in full)	none
CCN(CC)c1nc2ccccc2nc1C(C#N)C(=O)NCCCOC (stereo not given)	Myeloid diff MLP active
O/C(=C\c1nc2ccccc2nc1/C=C(\O)c1ccccc1)c1ccccc1	Myeloid diff MLP active (no result: NPR2 activator, GC-A act)
COC(=O)[C@]12C[C@H](CC(=O)N3CCOCC3)C(=O)N(Cc3ccco3)C1=C[C@H](C(C)C)O[C@@H]2C1CC1	none (no result: Myeloid diff MLP, Granule exo inh)
CCO/C(C)=N/n1c2nc3ccccc3nc2c2c(=O)n(Cc3ccccc3Cl)c(C)nc21	Myeloid diff MLP active
COc1ccc(CCN(Cc2cccs2)S(=O)(=O)c2ccc(C)c(C)c2)cc1OC	none (no result: Myeloid diff MLP, Granule exo inh)
CN(C1=NS(=O)(=O)N=C(N(C)c2ccccc2)O1)c1ccccc1	none
O=C(C[C@H]1CC[C@@H](NC(=O)C2CC2)[C@@H](CO)O1)NCc1ccccc1Cl	none
CC(C)N1CCCCC(NC(=O)COCc2ccccc2)C1=O (stereo not given)	none (no result: Myeloid diff MLP, Granule exo inh)
COc1ccccc1Cc1c(-c2ccc(C)cc2)nc2c3ccccc3ccn12	none (no result: Myeloid diff MLP, Granule exo inh)
CCOc1ccc(Oc2c(Cl)c(Br)nn(Cc3cccc4ccccc34)c2=O)cc1	none (no result: Myeloid diff MLP, Granule exo inh)
CCNC(=S)N1CCN(c2nc(-c3ccc(F)cc3)cs2)CC1	none
Cc1ccc(S(=O)(=O)N(CC(=O)NCCC2=CCCCC2)Cc2ccccc2)cc1	Myeloid diff MLP active
